Sampled rows, rich in hits. Any-hit rate of the full collection: about 4.8%.
hcDAF12 agonist – H. contortus DAF-12 nuclear receptor activators, primary screen, cell-based, luminescence, HEK293, lit1-tk-luc reporter; activation, % at 6.8 µM; HEK293 hcDAF-12 lit1-tk-luc reporter; 0% DMSO, 100% Δ7-dafachronic acid; 370,000 tested, 1.4% active; AID 652067, 2013;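 active = activation above the mean of all tested compounds plus 3 SD, cut at about 5.5% in these data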;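 note: 100% = response to 3 µM Δ7-dafachronic acid high control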
ssDAF-12 act – S. stercoralis DAF-12 nuclear receptor activators, primary screen, cell-based, luminescence, HEK293, GRIP1 co-expression, lit1-tk-luc; Nuclear hormone receptor DAF-12 (Strongyloides stercoralis); HEK293 ssDAF-12/GRIP1 lit1-tk-luc reporter; % of 3 µM dafachronic acid response; activation, % at 6.8 µM; 370,000 tested, 1% active;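 active = activation above the mean over all tested compounds plus 3 SD, cut at about 0.9% in these data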;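 note: 0% = DMSO-only wells and 100% = 3 µM delta7-dafachronic acid wells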
SMARCA2 act – SMARCA2 (BRM) function activators, primary screen, cell-based, luminescence, high throughput. AID 652017, 2013. 370,000 tested, 1% active. activation, % at 9.1 µM. MG213 cells, MMTV-luciferase reporter, dexamethasone, overnight; in the data active = activation above about 7.8%;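 note: 0% = vehicle wells and 100% = reference activator wells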
DAX1 inh-1 – DAX1 (NR0B1) inhibitors, primary screen, cell-based, HEK293, Gal4-DAX1, luciferase luminescence; inhibition, % at 6.75 µM; Nuclear receptor subfamily 0 group B member 1 (Homo sapiens), P51843; HEK293 Gal4-DAX1 luciferase reporter; 340,000 tested, 0.99% active;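 active = inhibition above the mean over all tested compounds plus 3 SD, cut at about 4.2% in these data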;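 note: 0% = DAX1-transfected cells with DMSO and 100% = empty-vector control cells with DMSO; inhibition shows as a rise in luminescence from relieved DAX1 repression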
Target sequence (P51843 207-470 limits assumed): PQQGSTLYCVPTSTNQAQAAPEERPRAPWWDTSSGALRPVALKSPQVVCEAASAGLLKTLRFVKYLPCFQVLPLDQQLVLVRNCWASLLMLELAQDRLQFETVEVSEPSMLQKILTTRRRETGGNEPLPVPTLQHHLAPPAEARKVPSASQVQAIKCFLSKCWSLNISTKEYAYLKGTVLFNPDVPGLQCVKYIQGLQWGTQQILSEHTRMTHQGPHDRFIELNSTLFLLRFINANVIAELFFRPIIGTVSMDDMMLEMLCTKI
hgDAF12 agonist – H. glycines DAF-12 receptor agonists, primary screen, cell-based, luminescence, HEK293, GAL4 fusion, UAS-luciferase; 370,000 tested, 1.8% active; activation, % at 6.8 µM; HEK293 GAL4-hgDAF12 UAS-luciferase reporter, agonist luminescence; normalized to butyrate control; Nuclear hormone receptor DAF-12 (Heterodera glycines), GAL4 fusion;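 active = activation above a cutoff set at the mean of all screened compounds plus 3 SD, cut at about 10% in these data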;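 note: 0% = DMSO wells and 100% = sodium butyrate wells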
DAX1 inh-2 – DAX1 (NR0B1) inhibitors on StAR promoter, primary screen, cell-based, luminescence, SF-1 (NR5A1), full-length DAX-1 | HEK293T StAR-luciferase reporter, SF-1/DAX-1 repression relief | inhibition, % at 6.8 µM | 370,000 tested, 1.1% active | AID 652010, 2013;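 active = inhibition above the mean over all tested compounds plus 3 SD, cut at about 3.6% in these data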;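 note: 0% = DAX-1 cells with DMSO and 100% = cells lacking DAX-1 with DMSO; higher inhibition means more luminescence from relief of DAX-1 repression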
Starred values were filed as active, the others as inactive; · = not tested or not shown.

SMILES	hcDAF12 agonist	ssDAF-12 act	SMARCA2 act	DAX1 inh-1	hgDAF12 agonist	DAX1 inh-2
COc1ccc(CN(C2CCCC2)S(=O)(=O)c2cc(Br)ccc2Br)c(OC)c1	-2	-1	-3	·	-1	-1
NNC(=O)C(=O)NCCCN1CCOCC1	2	-1	-3	5.7*	-3	0
CSc1sc(C(=O)NNC(C)=O)c2c1C1(CCC2)SCCS1	-2	-1	2	-2	-3	0
C=CCN1[C@@H](Cc2ccccc2)COc2cccc(N3CCCC3)c2S1(=O)=O	0	-1	-2	·	4	-1
CC[C@@H](CCCCCCCn1ccc2ccccc21)CCC(=O)N(c1ccccc1)c1ccccc1	-2	0	-2	·	2	0
O=C(O)CCCc1nc2ccccc2s1	-2	-1	1	0	2	0
CCCc1nc2ccc(C)cn2c1Cc1cccc(F)c1	4	1.9*	0	·	10	3.9*
O=C(O)CCC(=O)Nc1nc2nccc(-c3ccccc3)n2n1	1	-1	0	4.8*	0	0
COC(=O)[C@]12C[C@H](CC(=O)NCC34CC5CC(CC(C5)C3)C4)C(=O)N(Cc3ccccc3)C1=C[C@H](C1CCCC1)O[C@@H]2C	0	-1	-2	·	0	0
O=C(O)c1ccc2c(c1)S(=O)(=O)N=C1CCCCCN12	-2	-1	-2	5.1*	-2	0
Cc1cccc(-c2nnc(SCC(=O)Nc3cccc4ccccc34)n2Cc2ccco2)c1	-3	-1	-4	·	3	-1
Cc1ccc([N+](=O)[O-])cc1S(=O)(=O)N1CCN(C)CC1	0	-1	-2	6.3*	0	0
COc1ccc(OCC(=O)N2CCc3ccccc32)c([N+](=O)[O-])c1	5.6*	0	8	2	5	4
O=C(CSc1ccc(-c2ccccc2)nn1)N1CCCCC1	5	1.0*	1	1	7	2
COC(=O)C1CN(Cc2ccc(F)cc2)CCS(=O)(=O)N1Cc1cn(Cc2ccc(F)cc2)nn1 (stereo not drawn)	-2	-1	-3	·	-2	-1
O=C(CSCC(=O)N1CCCCC1)Nc1nc(-c2ccc(Cl)s2)cs1	5	-1	0	0	7	-1
FC(F)(F)c1ccccc1CN1CCCc2nc(-c3ccc(Br)cc3)ccc21	0	2.6*	5	·	7	2
O=S(=O)(NC1=NCCCCC1)c1cc(F)ccc1F	-1	-1	-4	4.5*	1	0
Cc1cc(NC(=O)CSc2ccc(-c3nc4cc(C)c(C)cc4[nH]3)cn2)no1	·	·	·	2	·	·
COC[C@@H]1CCCN1c1ccc2c(c1)O[C@@H]1CCN(C1)S2(=O)=O	-1	0	-2	·	2	0
CN(C)S(=O)(=O)c1ccc2c(c1)c(=O)c(C(=O)NCCCN1CCCCCC1)cn2C	1	-2	0	5.2*	3	1
CCN1CCCC1CN(Cc1cc2cc(C)ccc2[nH]c1=O)C(=O)Nc1ccccc1OC (stereo not drawn)	3	-1	2	0	1	4.0*
O=S(=O)(c1ccc(F)cc1)N1CCCc2nc(-c3ccc(Br)cc3)ccc21	1	-1	0	·	3	-1
COc1ccc(NCC(=O)Nc2cc(S(=O)(=O)N3CCOCC3)ccc2N2CCOCC2)c(OC)c1	-1	-2	-1	7.1*	-1	0
COc1ccc(C(=O)Nc2ccc3[nH]ccc3c2)cc1	9.5*	2.5*	5	-7	16*	3
SMILES	hcDAF12 agonist	ssDAF-12 act	SMARCA2 act	DAX1 inh-1	hgDAF12 agonist	DAX1 inh-2
Cc1ccc(C(O)c2ncc(-c3ccc4ccccc4c3)[nH]2)cc1 (stereo not drawn)	5	0	1	·	8	2
O=C(Cc1ccccc1[N+](=O)[O-])NCCc1ccc(F)cc1	1	5.1*	-1	1	0	0
COc1ccc2nc(N)sc2c1	3	-1	-3	1	5	0
Cc1ccc(Cl)cc1OCC(=O)NCCOC(=O)Nc1sc(=S)n(C)c1C	1	-1	0	0	2	-1
CC1(C)Cc2c(c(N3CCOCC3)nc3sc(C(=O)Nc4ccccc4)c(N)c23)CO1	6.2*	-1	4	3	12*	1
CC1OC(Nc2cccc3ccccc23)C(O)C(O)C1O (stereo not drawn)	2	1.8*	2	-1	2	-2
C=CCSc1nncn1/N=C/c1ccc(OC)cc1	3	1	1	4.9*	11*	3
O=C1c2ccccc2-c2c1c1ccccc1c(=O)n2-c1ccccc1	0	-1	-3	1	-3	0
COc1ccc(Cn2cc(CN3CC(N4CCN(CCO)CC4)CS3(=O)=O)nn2)cc1 (stereo not drawn)	-1	-1	-4	·	0	1
COc1ccc(-c2cc(C(=O)NC(C)C)no2)cc1	4	-1	5	1	10*	2
Clc1cccc(OCc2nnc(-c3ccccc3Br)o2)c1	0	-1	-10	1	2	1
C=CCn1c(C)cc(C(=O)COc2nncc3ccccc23)c1C	1	0	-2	1	13*	2
CCC(NC(=O)c1ccc2c(c1)c(C)c(C)n2Cc1ccc(-c2ccccc2C#N)cc1)c1ccccc1 (stereo not drawn)	2	0	2	·	2	-1
COCCCn1cc(CN2CC(N3CCN(CCN(C)C)CC3)CS2(=O)=O)nn1 (stereo not drawn)	4	0	-1	·	0	4
CCCCN(C(=O)CSc1cc(C)c2ccc(OC)cc2n1)c1c(N)n(Cc2ccccc2)c(=O)[nH]c1=O	2	4.8*	-5	0	-4	0
O=C(N/N=C/C1CCCCC1)c1ccccn1	6.3*	0	-2	0	12*	4
N#CC1CCN(C(=O)c2ccc3c(Cl)c4c(nc3c2)CCCC4)CC1	-2	-1	-1	1	2	4.4*
O=S1(=O)c2c(cccc2N2CCSCC2)Oc2ccccc2CN1Cc1cn(Cc2ccccc2C(F)(F)F)nn1	-2	-2	-2	·	0	0
